The source made the active and inactive calls. Rule for the calls: active = hit-call score of the fitted dose curve at least 0.9, where 1 is the maximum; inactive = score below 0.9.
Assay: ATG_CRE_CIS: Attagene CIS-FACTORIAL HepG2 Assay for human cAMP Responsive Element (CRE) binding protein 3 (AID 2282926)
Settings: HepG2 CRE cis-reporter, Attagene multiplexed mRNA; actives raise or lower the signal
Procedure: ATG_CIS is a cell-based, multiplexed-readout assay that uses HepG2, a human liver cell line, with measurements taken at 24 hours after chemical dosing in a 24-well plate.ATG_CRE_CIS is one of 52 assay component(s) measured or calculated from the ATG_CIS assay. It is designed to make measurements of mRNA induction, a form of inducible reporter, as detected with fluorescence intensity signals by Reverse transcription polymerase chain reaction (RT-PCR) and Capillary electrophoresis technology.Data from the assay component ATG_CRE_CIS was analyzed into 1 assay endpoint. This assay endpoint, ATG_CRE_CIS, was analyzed with bidirectional fitting relative to DMSO as the negative control and baseline of activity. Using a type of inducible reporter, measures of mRNA for gain or loss-of-signal activity can be used to understand the reporter gene at the transcription factor-level as they relate to the gene CREB3. Furthermore, this assay endpoint can be referred to as a primary readout, because this assay has produced multiple assay endpoints where this one serves a reporter gene function. To generalize the intended target to other relatable targets, this assay endpoint is annotated to the dna binding intended target family, where the subfamily is basic leucine zipper.
Human liver HepG2 cells are transiently transfected with multiple reporter transcription units (MRTUs) in 6-well plates using FuGene 6 reagent (Roche; 3 ml FuGene/1 mg DNA). The MRTU constructs are regulated by a cis-regulating element (promoter). […] A major difference between the CIS and TRANS system is that in CIS activities of endogenous TFs are measured, whereas the TRANS assay evaluates changes in activities of exogenous, chimeric NR-Gal4 proteins. […] At the end of 24 hour incubation, total RNA was isolated using TriZol reagent (Invitrogen). The isolated RNA is then reverse-transcribed using oligo(dT) primer and Mo-MLV reverse transcriptase (Invitrogen) with DNAse I (Ambion) treatment for 30 min. The one-tenth of the produced cDNA was amplified by PCR using Taq DNA polymerase (Invitrogen) and two reporter sequence-specific primers. The PCR products were fluorescently labeled by primer extension with 6-arboxyfluorescein (6-FAM) 5'-labeled reporter sequence-specific primer (2 min at 95 C, 20 s at 68 C and 10 min at 72 C) and these products were digested with 5U of HpaI (New England Biolabs) for 2h at 37 C. The fragments were purified using Qiaquick PCR columns (Qiagen), analyzed on an ABI 3130xL genetic analyzer (Applied Biosystems) with peak positions identified by using a set of X-rhodamine (ROX)-labeled MapMarker1000 molecular weight standards (BioVentures). The raw capillary electrophoresis data was processed using Attagraph software (Attagene).

| Compound | outcome | AC50 |
| --- | --- | --- |
| CCCCC(CC)COCCO (stereo not given) | inactive |  |
| CCCCCCCCOC(=O)c1ccc(O)cc1 | inactive |  |
| O=C(O)CS | inactive |  |
| CC/C(=C(\c1ccccc1)c1ccc(OCCN(C)C)cc1)c1ccccc1 | inactive |  |
| Cc1ccccc1S |  | 72.3 µM (active) |
| N=C1N=C(N)c2ccccc21 | inactive |  |
| CC(=N[Si](C)(C)C)O[Si](C)(C)C | inactive |  |
| OC[C@H]1O[C@@H](O[C@H]2[C@H](O)[C@@H](O)[C@H](O)O[C@@H]2CO)[C@H](O)[C@@H](O)[C@H]1O | inactive |  |
| COc1ccccc1NC(=O)CC(C)=O | inactive |  |
| CC/C=C\CCCCO | inactive |  |
| CCOC(=O)CC(C)C | inactive |  |
| CC(=O)CCc1ccc(O)cc1 | inactive |  |
| CCCCOCCOCCOCCO | inactive |  |
| O=C(OCc1ccccc1)c1ccccc1O | inactive |  |
| C/C=C(\C)C(=O)OC/C=C(\C)CCC=C(C)C | inactive |  |
| CCCCCCCCCOS(=O)(=O)O | inactive |  |
| CCCCOCCOCCO | inactive |  |
| CC/C=C\C#N | inactive |  |
| O=S1(=O)CC=CC1 | inactive |  |
| CC12CCC(C1)C(C)(C)C2O (stereo not given) | inactive |  |

| Compound | outcome | AC50 |
| --- | --- | --- |
| CCCCCCC(C)O (stereo not given) | inactive |  |
| CC1=C(C=O)C(C)(C)CCC1 | inactive |  |
| CCOC(=O)COC(=O)c1ccccc1C(=O)OCC | inactive |  |
| OCC=Cc1ccccc1 | inactive |  |
| C1COCO1 | inactive |  |
| NCCN1CCNCC1 | inactive |  |
| CCO[Si](CC)(OCC)OCC | inactive |  |
| CCC(C)(C)c1cc(O)c(C(C)(C)CC)cc1O |  | 5.39 µM (active) |
| O=C(O)c1ccco1 | inactive |  |
| CC(C)N1C(=O)c2ccccc2C1=O | inactive |  |
| CC(C)CCOC(=O)CC(C)C | inactive |  |
| c1ccc(Sc2ccccc2)cc1 | inactive |  |
| NC(N)=NC(N)=NCCc1ccccc1 | inactive |  |
| C=C(C)C(=O)OCCC(C)OC(=O)C(=C)C (stereo not given) | inactive |  |
| O=C(O)C1=NN(c2ccc(S(=O)(=O)O)cc2)C(=O)C1 | inactive |  |
| CC(C)(C)c1cccc(O)c1 | inactive |  |
| C=CC(=O)OCCCCCC | inactive |  |
| O=c1cc(-c2ccc(O)cc2)oc2cc(O)cc(O)c12 |  | 26 µM (active) |
| CCCCCCCCCO | inactive |  |
| CC(=O)CCC=C(C)CCC=C(C)C | inactive |  |

Reference: PubChem BioAssay (EPA / NIEHS)
